Lassa entry inh = blocks Lassa virus binding to or entry into cells; Lassa virus pseudotype entry inhibition, cell reporter; Potency, µM (titrated, usually from 37.9 µM), inactives show at the highest dose activity change, negative = inhibition, actives largely listed as inhibitors; actives 1.2% (n = 300,000); AID 540256; calls by dose curve; tested in HEK293 cells; note: potency is the fitted concentration of half-maximal effect; % is set by controls: 0 for no effect and ±100 for the full control effect; nearly all actives have a fitted effect of over 50% in size
Marburg entry inh = Marburg virus entry inhibition; Marburg virus pseudotyped entry inhibition, cell reporter; Potency, µM (titrated, usually from 37.8 µM), inactives show at the top dose activity change, negative = inhibition, most hits filed as inhibitors; actives 1.8% (n = 300,000); calls by dose curve; tested in HEK293 cells; note: potency is the fitted concentration of half-maximal effect; % is set by controls: 0 for no effect and ±100 for the full control effect
Pf growth 96h = inhibits malaria parasite growth, 96 h; actives 6.9% (n = 320,000); P. falciparum luciferase reporter growth, 96 h; Potency, µM (highest dose often 28.7 µM), without a hit: top-dose activity change, negative = inhibition, hits mostly inhibitors; note: potency is the fitted concentration of half-maximal effect; % is set by controls: 0 for no effect and ±100 for the full control effect
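Two parasite generations (96 h, 37 C, 5% CO2) of compound exposure in infected erythrocytes (0.05% parasitemia, 2% hematocrit). Luciferase-reporter P. falciparum; decreased luminescence indicates inhibited growth, aimed at apicoplast-acting delayed death.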
Cycloheximide cs = counter-screen hit for Shiga toxin inhibitors, cycloheximide; max response, %; actives 12% (n = 300,000); AID 2314; cell reporter, cycloheximide protein synthesis inhibition counterscreen; in the data active = max response mostly above about 13%, no sharp cut-off; inactive = mostly below about 14%; note: read at 38.3 µM for the half of the compounds with a filed dose; 0% is about no effect
Pf growth 48h = inhibits P. falciparum growth in the first generation, 48 h | P. falciparum luciferase growth in erythrocytes, 48 h | Potency, µM (titrated, usually from 28.7 µM), without a hit: at the highest dose activity change, negative = inhibition, hits mostly inhibitors | actives 5.9% (n = 310,000) | AID 504832; note: potency is the fitted concentration of half-maximal effect; % is set by controls: 0 for no effect and ±100 for the full control effect
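Parasite viability was followed by luminescence of a genomically integrated firefly luciferase. Cultures held 0.1% parasitemia at 2% hematocrit (final), incubated under 5% CO2 at 37 C.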
Shiga toxin inh = inhibitors of Shiga toxin in Vero cells; Vero cells, Shiga toxin protein synthesis inhibition reporter; actives 9.2% (n = 290,000); inhibition, % at 38.7 µM; in the data active = inhibition mostly above about 28%, no sharp cut-off; inactive = mostly below about 43%; note: 0% is about no effect
Numbers without * were called inactive; i = inactive; u = inconclusive; x = not tested or not shown; + = active, no number; [ ] = another dose, or the depositor's remark. Rows were chosen to be rich in hits. Some 19% of all compounds tested hit in one or more screens of this group. Unless noted, calls come from the whole dose curve; as a rule, active = well fitted inhibition curve with a large enough effect; inconclusive = small, poorly fitted or top-dose-only effect, or another doubt; inactive = no such curve, though single readings can be large or run the other way.

SMILES	Lassa entry inh	Marburg entry inh	Pf growth 96h	Cycloheximide cs	Pf growth 48h	Shiga toxin inh
CC1=CC(C)(C)N(C(=O)CN2C(=O)c3ccccc3C2=O)c2ccccc21	-14.1%	-8.7%	u	0.9	u	14.0
Cc1cc(C)c2[nH]c(=O)c(C(c3nnnn3CC3CCCO3)N3CCC(C)CC3)cc2c1 (centres undefined)	-8.0%	u	0.0%	6.9	u	-19.8
Cc1n[nH]c(=O)n1-c1ccc(OCc2ccccc2)cc1	-31.0%[46.1 µM]	u	-74.8%	53.4*	283.5%	91.9*
Cc1cc(NC(=O)C2CC(c3ccccc3Cl)=NO2)no1 (centres undefined)	5.2%	14.0%[46.1 µM]	x	-3.4	8.3%	-5.1
O=C(NNC(=S)NC(=O)c1ccco1)c1ccc(NC(=O)c2ccccc2)cc1	-23.8%	u	60.9%	-8.1	u	-9.4
O=C(C[n+]1ccc(C(=O)N/N=C/c2ccc(O)cc2)cc1)c1ccccc1	u	-6.7%	-2.0%	10.5	x	-4.5
Cc1c(C(=O)N2c3ccccc3CC2C)oc2ccccc12 (centres undefined)	x	x	91.3%	41.6*	217.2%	165.6*
O=C(c1ccc2c(=O)n(Cc3ccc(Cl)cc3)c(=S)[nH]c2c1)N1CCCC1	x	x	u	1.8	-17.5%	0.9
O=C(NCc1ccncc1)C(=O)NCC(c1ccco1)N1CCN(c2ccccc2F)CC1 (centres undefined)	4.5%	-20.4%	u	-1.8	16.1%	-2.5
CCc1cc(=O)oc2cc3occ(C)c3cc12	6.4%	-4.3%	20.7%	-2.7	4.5%	-3.6
O=C(CSc1nnc(-c2ccco2)o1)NCCc1ccccc1	x	x	-13.9%	x	4.4%	x
CN(C)C(=O)c1cc(C(=O)c2ccc(F)cc2Cl)c[nH]1	26.0%[46.1 µM]	u	51.1%	49.7*	x	73.4*
N[C@H](Cc1ccc(Cl)cc1)C(=O)O	x	23.4%	x	x	x	x
Cc1cccc(CSc2nnnn2-c2ccccc2)c1	10µM*	u	x	8.3	x	-5.3
COc1ccc(C(=O)NC(C)C2CC3CCC2C3)cc1 (centres undefined)	u	u	u	10.9*	7.2%	14.6
Nc1cc(C(=O)OCC(=O)N2CCCC2=O)ccc1Cl	7.9%	14.1%[46.1 µM]	23.1%	x	u	x
CCOc1ccc(NC(=O)CC2C(=O)N(c3cccc(OC)c3)C(=O)N2C(C)C)cc1 (centres undefined)	x	x	-22.8%	6.6	1.2%	17.7
COc1ccc(-n2c(COc3ccc(C)cc3)n[nH]c2=S)cc1	x	x	0.465µM*	-0.9	-10.6%	-24.4
Clc1ccc2c(c1)CNc1c(ncnc1N1CCOCC1)O2	-14.3%	-1.3%	u	11.6*	u	-13.9
CCOC(=O)c1cccc(NC(=O)Cn2cnc3c2c(=O)n(C)c(=O)n3C)c1	16.2%	6.0%	10.6%	-1.5	8.3%	-7.3
CCc1ccc(NC(=S)NC2CCN(Cc3ccccc3)CC2)cc1	u	u	0.0%	-2.4	0.0%	-2.8
N#Cc1ccsc1NC(=O)CN1CCN(c2ccccc2)CC1	0.9%[46.1 µM]	7.5%[46.1 µM]	33.6%	8.2	13.6%	12.4
Cc1ccc(-c2nnc3n2N=C(c2ccccc2Br)CS3)cc1	u	u	-1.1%	1.0	11.7µM*	-14.3
O=C(CN1C=NS(=O)(=O)c2ccccc21)Nc1ccc(F)cc1	19.4%[46.1 µM]	x	x	x	x	x
COC(=O)C/C=C/[C@@H](C)[C@@H](/C=N/O[C@@H](C)c1cn([C@H](CO)Cc2ccccc2)nn1)NS(=O)(=O)c1ccc(C)cc1	u	-26.7%	11.7µM*	5.0	u	-5.4
SMILES	Lassa entry inh	Marburg entry inh	Pf growth 96h	Cycloheximide cs	Pf growth 48h	Shiga toxin inh
FC(F)Sc1ccc(N=C2NN=C(c3ccc4c(c3)OCCO4)CS2)cc1	u	u	u	25.2*	u	47.3*
CCCSc1nnc(CNC(=O)C23CC4CC(CC(C4)C2)C3)n1Cc1ccccc1	u	-26.4%	u	-5.3	13.1µM*	-9.4
CC(=O)N(C)c1ccc(NC(=O)c2ccc([N+](=O)[O-])cc2Cl)cc1	9.8%	9.6%	13.5%	16.9	22.6%	66.3*
CN1CN(C)c2cccc3cccc1c23	3.3%	-1.7%	4.15µM*	-0.3	u	-10.9
CCC(C)(C)C1CCC2(CC1)NC(=O)N(CC(=O)NCCc1ccc(OC)c(OC)c1)C2=O (centres undefined)	-12.2%	9.5%	u	x	11.7µM*	x
CC(C)(C)c1ccc(C(=O)NNC(=O)c2cccc(Br)c2)cc1	u	u	19.8%	15.8*	42.9%	26.8
CN(CC(O)Cn1c2ccccc2c2ccccc21)S(C)(=O)=O (centres undefined)	x	x	-20.9%	-1.8	u	-30.3
CCc1ccc(OC)c(S(=O)(=O)Nc2ccc(Cc3ccncc3)cc2)c1	12.6µM*	u	21.5%	-1.2	u	2.7
COc1ccccc1N1CCN(C2CCCN(C(=O)c3cscn3)C2)CC1 (centres undefined)	x	x	u	-5.4	18.9%	5.6
CCCCNC(=O)c1nnn(-c2ccccc2)c1N	2.7%	12.3%	u	26.9*	175.8%	48.8*
COc1cc(CNC(=O)c2ccc3oc(C(C)C)nc3c2)cc(OC)c1	x	x	10.6%	14.3*	u	14.6
COc1ccc(CNC(=O)CCn2c(=O)[nH]c3ccccc3c2=O)cc1	15.1%	11.8%	30.7%	1.9	-1.9%	0.2
O=C(Nc1ccccc1)Nc1cc(OCC(F)(F)F)cc(OCC(F)(F)F)c1	u	u	3.29µM*	-3.9	2.62µM*	-7.0
O=c1c2ccccc2nc(SCc2nc3ccccc3s2)n1Cc1ccco1	-25.9%	u	-20.3%	2.7	9.1%	-2.0
O=C(Nc1nc(-c2ccccn2)cs1)c1cc2ccccc2o1	u	u	u	42.3*	u	58.5*
S=C(NCc1ccco1)Nc1ccc(Oc2ccc(Cl)cc2)cc1	-6.0%	-19.5%[46.1 µM]	u	0.8	u	-1.6
COc1ccc(C(=O)N/N=C(\C)CC(=O)Nc2cccc(C(F)(F)F)c2)cc1	-5.0%	u	-13.0%	39.0*	0.7%	81.5*
CC1CN(CC(=O)Nc2nc3ccccc3s2)CC(C)O1 (centres undefined)	13.9%	12.9%	u	11.8*	-4.8%	57.3
COc1ccc(-c2oc3ccccc3c2C(=O)OCc2ccc([N+](=O)[O-])cc2)cc1	x	x	33.8%	0.9	21.1%	-4.2
Cc1ccc(S(=O)(=O)N(C)c2ccc(C(=O)Nc3cccnc3)cc2)cc1	2.5%	u	10.4µM*	0.7	-17.8%	-16.2
COc1cccc(CN=C2Nc3ccccc3CS2)c1	u	u	i	54.1*	i	77.1*
CCOc1ccccc1N1CCN(C(=O)CC(C)C)CC1	14.5%	0.2%	18.2%	-1.6	3.0%	-16.9
C/C(=N\NC(=O)c1cccc2ccccc12)c1cccs1	x	x	100.0%	29.4*	81.6%	70.2*

Compound activity from PubChem BioAssay.
